# Screening results as filed in PubChem.
# Measles CPE = compounds protecting cells from measles virus cytopathic effect, primary screen, measles RdRp inhibitor project, single point, MLSMR library, absorbance; Measles virus-infected cells, CPE protection; protection (pct of control), % at 4 µM; 140,000 compounds, 1.5% hits; in the data active means protection mostly above about 24%, no sharp cut-off; inactive means mostly below about 26%
# CYP2C9 activ = human CYP2C9 activators, primary screen, biochemical, luminescence | Cytochrome P450 2C9 (Homo sapiens), P11712 | recombinant CYP2C9, luciferin-H conversion; stronger effect = higher value; factor 1 = untreated enzyme, 0 = blocked | activation factor at 5 µM | 96,000 compounds, 1.4% hits | AID 1024, 2008;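 active means activation factor of 2 or more for CYP2C9 at a 5 µM dose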;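 further: 0 = sulfaphenazole-blocked wells and 1 = vehicle-only wells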
# Target sequence (P11712 whole entry, looked up): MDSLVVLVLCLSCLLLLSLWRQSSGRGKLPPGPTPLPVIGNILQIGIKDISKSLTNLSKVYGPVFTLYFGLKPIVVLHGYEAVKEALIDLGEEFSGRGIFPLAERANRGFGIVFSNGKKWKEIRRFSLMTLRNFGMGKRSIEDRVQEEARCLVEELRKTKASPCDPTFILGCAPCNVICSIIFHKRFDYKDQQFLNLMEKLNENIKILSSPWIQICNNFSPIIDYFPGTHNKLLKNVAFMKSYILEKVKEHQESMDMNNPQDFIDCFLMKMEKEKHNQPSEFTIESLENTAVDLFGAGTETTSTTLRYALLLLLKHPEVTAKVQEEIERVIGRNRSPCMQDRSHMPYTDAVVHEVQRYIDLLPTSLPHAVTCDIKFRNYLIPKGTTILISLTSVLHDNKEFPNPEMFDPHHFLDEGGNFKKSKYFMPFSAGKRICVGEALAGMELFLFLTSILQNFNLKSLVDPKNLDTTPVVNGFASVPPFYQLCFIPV
# CYP2C9 inhib = blockers of cytochrome P450 2C9 activity – biochemical, luminescence, ADME assay, primary screen. CYP2C9 Supersomes, luciferin-H conversion. inhibition, % at 5 µM. 96,000 compounds, 20% hits;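 active means blocking of liver enzyme CYP2C9 beyond about 50% at 5 µM, limit read from the data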
# CYP2C19 act = human CYP2C19 activators, primary screen, biochemical, luminescence | recombinant CYP2C19, luciferin-H EGE luminescence; stronger effect = higher value; 0 = fully inhibited enzyme, 1 = untreated enzyme | activation factor at 5 µM | AID 1025, 2008 | 96,000 tested, under 10 active;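 active means activation factor of at least 2 at 5 µM in the primary screen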;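 further: 0 = wells with 2.5 mM tranylcypromine and 1 = vehicle-only wells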
# CYP2C19 inh = blockers of cytochrome P450 2C19 activity – biochemical, luminescence, ADME assay, primary screen; P33261; CYP2C19 Supersomes, luciferin-H EGE luminescence, 30 min; inhibition, % at 5 µM; 96,000 compounds, 21% hits; AID 778, 2007;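 active means CYP2C19 inhibition above a set limit at 5 µM in the primary screen, cut at about 50% in these data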;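 further: plate controls were negative control wells for no effect and 2.5 mM tranylcypromine positive control for full effect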
# Numbers without * were called inactive; . = not tested or not shown. The list is not random: actives were taken first. Their share in the collection is about 22%.
SMILES,Measles CPE,CYP2C9 activ,CYP2C9 inhib,CYP2C19 act,CYP2C19 inh
CCCCSc1nc(C)cc(SCC(=O)N/N=C/c2cccc(OC)c2O)n1,3,0.4,64*,0.7,33
Cc1nc(Nc2ccc3c(c2)OCCO3)c2oc3ccccc3c2n1,13,0.2,76*,0.1,85*
COc1cccc(/C=C2/SC(=S)N(CC(=O)Nc3nnc(C)s3)C2=O)c1,4,.,.,.,.
O=C(OCc1nnc(-c2ccccc2)o1)C1CCN(S(=O)(=O)c2cccs2)CC1,1,0.2,79*,0.6,38
CCOC(=O)N1CCN(C(=O)c2cc(-c3ccc(OCC)cc3)nc3ccccc23)CC1,3,0.2,76*,0.8,16
CCOC(=O)C1CCCN(C(=O)C2CCCN(S(=O)(=O)c3ccc4c(c3)oc(=O)n4C)C2)C1 (configuration not stated),2,0.2,81*,0.7,28
CCc1ccc2nc(SCC(=O)N3CC(=O)Nc4ccccc43)c(C#N)cc2c1,14,.,.,.,.
S=C(NCc1cccnc1)Nc1ccc(Cl)c(Cl)c1,6,0,98*,0.1,92*
CCOC(=O)c1ccc2cccc(C)n2c1=O,2,0.3,74*,0.1,88*
CCn1c(SCc2ccccc2Cl)nc2ccccc21,10,1.2,-19,0.6,39
COC(=O)c1cc(Br)c(=O)n(-c2ccc(F)cc2)c1,12,0.9,15,0.1,89*
COc1ccc(N(CC(=O)Nc2cc(OC)ccc2OC)S(C)(=O)=O)cc1,8,.,.,.,.
Cc1sc(-c2ccncc2)nc1OC(=O)c1ccc(Cl)cc1,11,0.1,88*,0.1,90*
Cc1cc(C)c(S(=O)(=O)c2ccccc2C)c(Cl)n1,3,3.6*,-256,0.3,66*
COc1ccc(C(=O)Nc2cccc(C)c2)cc1,10,0.9,9,0.3,71*
COc1ccccc1CNC(=O)C1CCN(S(=O)(=O)N2CCCCC2)CC1,8,2.2*,-116,0.8,19
CCOC(=O)Cc1csc(SCc2nc3ccccc3c(=O)[nH]2)n1,5,0.3,73*,0.6,45
CCOC(=O)CCc1c(C)nc2c(c(C)nn2C(C)(C)C)c1C,6,0.9,14,0.7,30
CCOC(=O)c1ccccc1OCc1cc(/C=N/n2cnnc2)ccc1OC,1,0.3,71*,0.4,61*
O=c1ccn(-c2cccc(C(F)(F)F)c2)nc1-c1ccn(-c2ccccc2F)n1,5,0.3,69*,0.6,41
CCC(=O)N1CN(S(=O)(=O)c2ccc(C)cc2)CC1C (configuration not stated),7,0.9,13,0.5,53*
COc1ccc(CNC(=O)C(c2ccco2)N(Cc2cccs2)C(=O)Cc2cccs2)cc1 (configuration not stated),7,1.1,-6,0.9,8
COc1ccc(-c2noc(CSc3ccccc3)n2)cc1OC,5,0.8,21,0.7,31
O=C(CN(Cc1ccc2c(c1)OCO2)C(=O)CNS(=O)(=O)c1ccccc1)NCc1ccco1,18,0.7,34,0.3,74*
Cc1ccc2cc(CCNC(=O)C(C)C)c(=O)[nH]c2c1,14,0.7,31,0.6,35
SMILES,Measles CPE,CYP2C9 activ,CYP2C9 inhib,CYP2C19 act,CYP2C19 inh
CCOc1cc(NC(=S)Nc2cccc(OC)c2)c(OCC)cc1NC(=O)C1CC1,30,0.6,36,0.8,18
COc1cc(CNc2nc3ccccc3n2C)cc(OC)c1OC,3,.,.,.,.
CCC(=C(c1ccc(OC)cc1)c1ccc(OC)cc1)c1cn(CC(O)CN2CCN(C)CC2)c2ccccc12 (configuration not stated),19,0.3,70*,0.9,7
CC1CCCN(C(=O)C(Cc2ccccc2)n2cccc2)C1 (configuration not stated),5,0.7,28,0.3,67*
O=C(NCC(=O)N1CCCCC1)c1ccc(Cl)cc1Cl,3,1.2,-20,0.5,46
NC(=O)CNC(=O)[C@@H]1CC2(CC(c3cccc([N+](=O)[O-])c3)=NO2)CN1C(=O)c1ccccc1 (some centres not stated),10,0.9,15,0.9,12
COc1ccc([N+](=O)[O-])cc1NC(=O)CSc1nncn1-c1ccccc1,24,.,.,.,.
Cc1oc(-c2ccccc2Cl)nc1CSCC(=O)NC1CCCC1,9,0.6,35,0.9,13
C=CCNC(=O)CSc1nnc(-c2ccccc2Br)n1-c1cccc(C(F)(F)F)c1,-2,.,.,.,.
Cc1cc(C)cc(OCC(=O)Nc2ccccc2C(=O)NCc2ccco2)c1,9,0.2,80*,0.1,91*
Fc1cccc(NC(=S)NCCCN2CCOCC2)c1,3,1,1,0.9,12
